Earlier results as cited in PubChem BioAssay AID977611.
Screen size: about 3,900 compounds; about 3,900 (100%) were called active. The limit is not given here; nearly all actives have Kd up to about 4200 µM. So high a share suggests a set chosen from earlier hits. This is one part of the list. Numbered stars: 1 amine (or outer) side, 2 acyl side, 3 side chain; on linkers, the order of the positions; unused ones are H or OH. Square brackets hold non-standard residues; d marks the D form. Peptide text beside a SMILES is read from it. X2 = C[C@@H](O)C(C)(C)n1cc([C@@H](O)[C@H](N[*:1])C(=O)[*:2])c2ccccc21; Ala(3R-Me,3-isobutenyl) = CC(C)=C[C@@H](C)[C@H](N)C(=O)O; NMeLeu(5-OH,4R) = CN[C@@H](C[C@@H](C)CO)C(=O)O; Phe(βR-OMe) = CO[C@H](c1ccccc1)[C@H](N)C(=O)O; NMeL = CN[C@@H](CC(C)C)C(=O)O

Assay: PubChem AID 977611
Details: PDB protein-ligand complexes, literature Kd

SMILES: O=C1N[C@@H](c2ccc(O)cc2)c2c(-c3ccccc3)n[nH]c21
- Kd (protein: Capsid protein p24, PDB entry 4u0f): 1.2 µM (active)

SMILES: CC(C)C[C@H](NC(=O)[C@H](CO)NC(=O)[C@H](CC(=O)O)NC(=O)[C@H](CC(C)C)NC(=O)[C@H](CC(C)C)NC(=O)[C@H](CC(=O)O)NC(=O)[C@H](CC(=O)O)NC(=O)[C@@H](NC(=O)[C@H](CCC(N)=O)NC(=O)[C@H](CC(=O)O)NC(=O)[C@H](CCC(N)=O)NC(=O)[C@H](CO)NC(=O)[C@H](C)NC(=O)[C@@H](NC(=O)[C@@H](NC(=O)CNC(=O)[C@H](C)N)C(C)C)C(C)C)C(C)C)C(=O)NCC(=O)N[C@@H](Cc1ccccc1)C(=O)O
- Kd (protein: Chemotaxis protein cheY, PDB entry 2pl9): 67.4 µM (active)

SMILES: CC(C)C[C@H](NC(=O)CNC(=O)[C@@H](N)CCC(N)=O)C(=O)N[C@@H](CC(C)C)C(=O)N[C@@H](CC(=O)O)C(=O)N[C@@H](C)C(=O)N[C@@H](CC(C)C)C(=O)N[C@@H](CC(=O)O)C(=O)N[C@@H](CC(C)C)C(=O)N[C@@H](C)C(=O)N[C@@H](CO)C(=O)O
- Kd (protein: 14-3-3 protein zeta/delta, PDB entry 4n7g): 2.2 µM (active)

SMILES: O=C(O)Cc1ccc(N2C(=O)C(O)=C(C(=O)c3ccc(Cl)s3)[C@@H]2c2cc(Br)cs2)cc1
- Kd (protein: Polymerase cofactor Ebola virus VP35, PDB entry 4ibf): 36.8 µM (active)

SMILES: Cc1cc(C)c([C@H]2C(C(=O)c3cccs3)=C(O)C(=O)N2c2ccc(CC(=O)O)cc2)cc1C
- Kd (protein: Polymerase cofactor Ebola virus VP35, PDB entry 4ibb): 271 µM (active)

SMILES: CN[C@@H](C)Cc1ccccc1
- Kd (protein: Anti-METH scFv, PDB entry 4gqp): 0.00025 µM (active)

SMILES: CO[C@H](c1ccccc1)[C@@H]1NC(=O)[C@H](C)NC(=O)[C@H](C[C@@H](C)CO)N(C)C(=O)[C@H]([C@H](O)c2cn(C(C)(C)[C@@H](C)O)c3ccccc23)NC(=O)[C@H]([C@H](C)C=C(C)C)NC(=O)[C@H](CC(C)C)N(C)C(=O)[C@H](C(C)C)NC1=O (cyclo(A[Phe(βR-OMe)]V[NMeL][Ala(3R-Me,3-isobutenyl)][X2][NMeLeu(5-OH,4R)]))
- Kd (protein: Probable ATP-dependent Clp protease ATP-binding subunit(F2Y mutant), PDB entry 3wdd): 0.78 µM (active)
- Kd (protein: Probable ATP-dependent Clp protease ATP-binding subunit, PDB entry 3wdc): 0.012 µM (active)
- Kd (protein: Probable ATP-dependent Clp protease ATP-binding subunit, PDB entry 3wde): 0.124 µM (active)

SMILES: CNC(=O)Nc1cc(Br)cc(NC(=O)NS(=O)(=O)c2cc(C)c(CCOC)s2)n1
- Kd (protein: Fructose-1,6-bisphosphatase 1, PDB entry 4mjo): 0.6 µM (active)

SMILES: CNC(=O)C[C@H](C)O[P+](O)(O)OC
- Kd (protein: Lysozyme C, PDB entry 4tun): 3.87 µM (active)

SMILES: CC(=O)N[C@H]1[C@H]([C@H](O)[C@H](O)CO)O[C@@](OC[C@H]2O[C@@H](O)[C@H](O)[C@@H](O)[C@H]2O)(C(=O)O)C[C@@H]1O
- Kd (protein: H5 (VN1194) Influenza Virus Haemagglutinin, PDB entry 4bgx): 17000 µM (active)
- Kd (protein: Hemagglutinin HA1, PDB entry 4kon): 0.33 µM (active)
- Kd (protein: Hemagglutinin(mutant form), PDB entry 4k67): 372 µM (active)
- Kd (protein: Hemagglutinin, PDB entry 4k64): 1000 µM (active)
- Kd (protein: Telomeric repeat-binding factor 2, PDB entry 4lkk): 1.2 µM (active)
- Kd (protein: neuraminidase, PDB entry 4gzx): 645 µM (active)

SMILES: CC(=O)N[C@H]1[C@H]([C@H](O)[C@H](O)CO)O[C@@H](C(=O)O)C[C@@H]1O
- Kd (protein: hemagglutinin with F95Y mutation of influenza virus B/Lee/40(F95Y mutant), PDB entry 4nrk): 0.024 µM (active)
- Kd (protein: hemagglutinin with F95Y mutation of influenza virus B/Lee/40, PDB entry 4nrl): 0.0024 µM (active)

SMILES: CO[C@]1(C(=O)O)C[C@H](O)[C@@H](NC(=O)CO)[C@H]([C@H](O)[C@H](O)CO)O1
- Kd (protein: Outer capsid protein VP4, PDB entry 3tay): 420 µM (active)

SMILES: CC(=O)N[C@H]1[C@H]([C@H](O)[C@H](O)CO)O[C@@](O[C@H]2[C@@H](O)[C@@H](CO)O[C@@H](O[C@H]3[C@H](O)[C@@H](O)[C@@H](O)O[C@@H]3CO)[C@@H]2O)(C(=O)O)C[C@@H]1O
- Kd (protein: Carbohydrate binding domain from Streptococcus pneumoniae NanA sialidase, PDB entry 4c1w): 0.00039 µM (active)

SMILES: CC(=O)N[C@@H]1[C@@H](O[C@@H]2O[C@@H](C)[C@@H](O)[C@@H](O)[C@@H]2O)[C@H](O[C@@H]2O[C@H](CO)[C@H](O)[C@H](O[C@]3(C(=O)O)C[C@H](O)[C@@H](NC(C)=O)[C@H]([C@H](O)[C@H](O)CO)O3)[C@H]2O)[C@@H](CO)O[C@@H]1O
- Kd (PDB entry 4dxg): 0.087 µM (active)

SMILES: CC(=O)N[C@H]1[C@H]([C@H](O)[C@H](O)CO)O[C@@](O)(C(=O)O)C[C@@H]1O
- Kd (protein: hemagglutinin, PDB entry 4lkh): 1000 µM (active)

SMILES: CC(=O)N[C@H]1[C@H]([C@H](O)[C@H](O)CO)O[C@@](O[C@@H]2[C@@H](O)[C@H](O)O[C@H](CO)[C@@H]2O)(C(=O)O)C[C@@H]1O
- Kd (protein: Hemagglutinin(mutant form), PDB entry 4k66): 554 µM (active)

SMILES: CC(=O)N[C@@H]1[C@@H](O)[C@H](O[C@@H]2O[C@H](CO)[C@H](O)[C@H](O[C@]3(C(=O)O)C[C@H](O)[C@@H](NC(C)=O)[C@H]([C@H](O)[C@H](O)CO)O3)[C@H]2O)[C@@H](CO)O[C@H]1O
- Kd (protein: Hemagglutinin, PDB entry 4k63): 60 µM (active)
- Kd (protein: Neuraminidase, PDB entry 4gzw): 30 µM (active)
- Kd (protein: hemagglutinin, PDB entry 4lkg): 0.16 µM (active)
- Kd (protein: hemagglutinin, PDB entry 4lkj): 0.2 µM (active)

SMILES: CC(=O)N[C@H]1[C@H]([C@H](O)[C@H](O)CO)O[C@@](O[C@H]2[C@@H](O)[C@@H](CO)O[C@@H](O[C@H]3[C@H](O)[C@@H](O)[C@H](O)O[C@@H]3CO)[C@@H]2O)(C(=O)O)C[C@@H]1O
- Kd (protein: Human galectin-3 CRD K176L mutant, PDB entry 4lbl): 11 µM (active)
- Kd (protein: wildtype Human galectin-3 CRD, PDB entry 4lbo): 1.7 µM (active)

SMILES: CC(=O)N[C@H]1[C@H](O[C@@H]2[C@@H](O)[C@H](O)O[C@H](CO)[C@@H]2O)O[C@H](CO)[C@@H](O[C@@H]2O[C@H](CO)[C@H](O)[C@H](O[C@]3(C(=O)O)C[C@H](O)[C@@H](NC(C)=O)[C@H]([C@H](O)[C@H](O)CO)O3)[C@H]2O)[C@@H]1O
- Kd (protein: Hemagglutinin HA1, PDB entry 4kom): 0.1 µM (active)

SMILES: O=C(NC[C@@H](COC(=O)c1cc(O)c(O)c(O)c1)OC(=O)c1cc(O)c(O)c(O)c1)Oc1cccc(C(F)(F)F)c1
- Kd (protein: Plasminogen activator inhibitor 1, PDB entry 4g8o): 0.022 µM (active)
- Kd (protein: Plasminogen activator inhibitor-1, PDB entry 4g8r): 0.022 µM (active)

SMILES: C[C@H]1N[C@@H]2[C@@H](O)[C@H](O)[C@@H](CO)O[C@@H]2S1
- Kd (protein: BETA-N-ACETYLHEXOSAMINIDASE, PDB entry 4az5): 1.02 µM (active)
- Kd (protein: BETA-N-ACETYLHEXOSAMINIDASE, PDB entry 4azc): 1.38 µM (active)

SMILES: CN1Cc2c(ccc3c2OCO3)-c2ccc3cc4c(cc3c21)OCO4
- Kd (protein: Chitinase A(W275G mutant), PDB entry 3as0): 28 µM (active)
- Kd (protein: Chitinase A, PDB entry 3arv): 2.3 µM (active)

SMILES: N[C@@H](CCC(=O)N[C@@H](CSCCN(CCCl)c1ccc(CCCC(=O)O)cc1)C(=O)NCC(=O)O)C(=O)O
- Kd (protein: Glutathione S-transferase A1, PDB entry 4hj2): 2950 µM (active)
